Records with an inconclusive call do not appear. Calls of active or inactive are those of the source. Unless noted, calls follow the shape of the dose curve; as a rule, active = well fitted curve in the direction sought with a large enough effect; inconclusive = small, poorly fitted or top-dose-only effect, or another doubt; inactive = no such curve, though single readings can be large; an effect the other way counts as inactive or inconclusive.
What was measured:
[1] = Cell Viability - BJ (AID 421; calls by dose curve;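 also: potency is read from the fitted curve at half-maximal effect; cells exposed to compound for 40 hours at 37 °C before readout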); details: BJ fibroblast viability, qHTS
In short: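 Normal human BJ foreskin fibroblasts, 1500/well in complete medium, treated 40 hr at 37 °C. Cellular ATP by CellTiter-Glo luminescence; normalized to DMSO and 100 uM tamoxifen, AC50 from Hill fit.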

[2] = Cell Viability - Jurkat (AID 426;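 active = dose-dependent loss of cell ATP signal giving a full or clear fitted curve, ranked by lower potency value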; also: potency is read from the fitted curve at half-maximal effect); details: qHTS
In short: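 Cytotoxicity was scored as loss of cellular ATP, measured by luciferase-based luminescence, in Jurkat clone E6-1 cells after 40 h compound treatment; tamoxifen and doxorubicin served as positive controls.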

[3] = Cell Viability - Hek293 (AID 427;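 active = compounds whose dose-response curve shows a full or clear partial loss of cell viability, called from curve shape rather than a numeric limit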;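 also: potency is read from the fitted curve at half-maximal effect; cells exposed to compound for 40 hours at 37 °C before reading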); details: qHTS
In short: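 HEK293 cells in complete medium were exposed to compound for 40 hr at 37 °C, then cellular ATP was read by CellTiter-Glo luminescence. Data were normalized to DMSO (basal) and 100 uM tamoxifen (100% inhibition), and AC50 came from Hill fits.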

[4] = Cell Viability - HepG2 (AID 433; calls by dose curve;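 also: potency is read from the fitted curve at half-maximal effect; potency for ATP loss meaning cytotoxicity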); details: qHTS
In short: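 Cytotoxicity read as ATP loss (CellTiter-Glo luminescence) after 40 hr compound exposure of HepG2, 1500 cells/well, 37 °C. AC50 by Hill equation; 0% set by DMSO, 100% inhibition by 100 uM tamoxifen.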

[5] = Cell Viability - MRC5 (AID 434; calls by dose curve;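 also: potency is read from the fitted curve at half-maximal effect; potency reflects cytotoxicity seen as loss of intracellular ATP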); details: MRC5 lung fibroblast viability, qHTS
In short: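 ATP luminescence read-out (CellTiter-Glo, 20 min RT) after 40 hr, 37 °C compound exposure of 1500 MRC5 cells/well. Data normalized to DMSO (basal) and 100 uM tamoxifen (100% inhibition); AC50 from standard Hill equation.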

[6] = Cell Viability - N2a (AID 540); details: N2a mouse neuroblastoma cell viability; at 92.2 µM (top of the series);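 also: plate controls were DMSO alone for no effect and tamoxifen control for full effect; nearly all actives have a fitted effect of over 45% in size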
In short: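 In this qHTS cytotoxicity screen, ATP-dependent luciferase luminescence reports viable N2a cells after a 40 hr compound exposure in complete culture medium. Potencies are AC50 values from standard Hill equation fits.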

[7] = Cell Viability - NIH 3T3 (AID 541); details: NIH 3T3 cell viability, qHTS; activity change, negative = cytotoxicity: at 92.2 µM (top of the series);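 also: plate controls were DMSO alone for no effect and tamoxifen positive control for full effect; nearly all actives have a fitted effect of over 25% in size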
In short: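 In this cytotoxicity screen, acute toxicity is scored as an ATP drop measured by CellTiter-Glo in NIH 3T3 fibroblasts following a 40 hr, 37 °C incubation with compound.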

[8] = Cell Viability - HUV-EC-C (AID 542); also: % is scaled to controls: 0 for no effect and ±100 for the full control effect; nearly all actives have a fitted effect of over 35% in size
In short: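 Concentration-dependent ATP loss in HUV-EC-C cells is the measure. Exposure lasts 40 hr at 37 °C; luminescence follows CellTiter-Glo addition, and Hill fits give AC50.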

[9] = Cell Viability - H-4-II-E (AID 543); also: % is scaled to controls: 0 for no effect and ±100 for the full control effect; nearly all actives have a fitted effect of over 35% in size
In short: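 AC50 from Hill-modelled qHTS concentration-response curves. H-4-II-E rat hepatoma cells in complete medium, 40 hr exposure at 37 °C, viability by CellTiter-Glo ATP luminescence.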

[10] = Cell Viability - SH-SY5Y (AID 544); details: SH-SY5Y neuroblastoma cell viability; viability change, negative = cytotoxic: at 92.2 µM (top of the series); also: nearly all actives have a fitted effect of over 55% in size
In short: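 Quantitative HTS in SH-SY5Y neuroblastoma cells, 40 hr treatment at 37 °C, ATP content by luciferase luminescence; AC50 from Hill fits.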

[11] = Cell Viability - Renal Proximal Tubule (AID 545); details: renal proximal tubule cells viability; at 91.7 µM (top of the series), primary cells of rat origin unless noted; also: nearly all actives have a fitted effect of over 40% in size
In short: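 Viability taken as intracellular ATP (CellTiter-Glo luminescence) after 40 hr, 37 °C compound treatment of primary proximal tubule cells from rat kidney, 1000 cells/well; Hill-equation fits of qHTS concentration-response data gave AC50.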

[12] = Cell Viability - Mesenchymal (AID 546);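 also: cells exposed to compound for 40 hours before reading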
In short: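 Human renal mesenchymal cells (glomerulus-derived), 1000 cells/well, 5 hr 37 °C pre-incubation; compound 40 hr, 37 °C; CellTiter-Glo, 20 min RT; luminescence; AC50 via Hill equation.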

[13] = Cellular Toxicity (caspase-3) HepG2 (AID 654);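 also: cells exposed to compound for 16 hours before reading; 0% = DMSO alone and 100% = caspase signal from 100 µM tamoxifen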
In short: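 Concentration-response AC50 values reflect caspase-3/7 induction in HepG2 cells after 16 hours of compound exposure, quantified by luminescence from liberated aminoluciferin and referenced to 100 uM tamoxifen as full stimulation.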

[14] = Cellular Toxicity (caspase-3) Jurkat (AID 655); details: Jurkat caspase-3 activation, luminescence, DMSO = 0%, tamoxifen = 100%; at 92.2 µM (top of the series);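 also: cells exposed to compound for 16 h at 37 °C before reading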
In short: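 Luminescent Caspase-Glo 3/7 read-out (20 min, room temperature) after 16 h compound treatment at 37 C of 5000 Jurkat cells per well. AC50 derived by Hill-equation fitting, scaled between DMSO basal and 100 uM tamoxifen stimulation.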

[15] = Cellular Toxicity (caspase-3) HUV-EC-C (AID 656)
In short: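 Luminescent Caspase-Glo 3/7 readout after 16 h, 37 °C compound exposure of HUV-EC-C endothelial cells, 1000 per well, complete medium. AC50 derived by Hill fitting, with DMSO as baseline and 100 uM tamoxifen as full activation.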

[16] = Cellular Toxicity (caspase-3) SHSY5Y (AID 657)
In short: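 Luminescent Caspase-Glo 3/7 read-out, 1 hr room temperature, follows 16 hours of compound treatment of SH-SY5Y cells at 37 °C. Normalization: DMSO basal, 10 uM staurosporine as 100%; AC50 values from Hill-equation concentration-response fits.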

[17] = Cellular Toxicity (caspase-3) BJ (AID 658)
In short: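 qHTS, BJ fibroblasts, 1000 cells/well; 5 hr preincubation, 16 hr compound, 37 °C; Caspase-Glo 3/7 reagent, 1 hr RT; luminescence. DMSO = 0%, 10 uM staurosporine = 100%. Hill-equation AC50.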

[18] = Cellular Toxicity (caspase-3) MRC-5 (AID 659)
In short: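 MRC-5 fibroblasts, 1500/well; 16 h cpd, 37 °C; Caspase-Glo 3/7, 1 h RT; lumi read. Norm: DMSO = 0%, 10 uM staurosporine = 100%. Hill-fit AC50 from qHTS conc-response.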

[19] = Cellular Toxicity (caspase-3) SK-N-SH (AID 661)
In short: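 Apoptosis readout in SK-N-SH neuroblastoma: Caspase-Glo 3/7 luminescence following 16 hr treatment in complete culture medium. Normalization used DMSO and 10 uM staurosporine controls.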

[20] = Cellular Toxicity (caspase-3) H-4-II-E (AID 663);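 also: cells exposed to compound for 16 hr before readout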
In short: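 H-4-II-E rat hepatoma, 1500 cells/well, 5 hr settle at 37 °C; compound 16 hr, 37 °C, complete medium; Caspase-Glo 3/7, 20 min RT; luminescence. DMSO = 0%, 100 uM tamoxifen = 100%; Hill-equation AC50.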

[21] = Cellular Toxicity (caspase-3) Hek293 (AID 664);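 also: cells exposed to compound for 16 h at 37 °C before readout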
In short: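 Apoptosis readout: Caspase-Glo 3/7 signal in human HEK293 cells following 16-hour compound incubation. Responses scaled between DMSO baseline and 100 uM tamoxifen.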

[22] = Cellular Toxicity (caspase-3) N2a (AID 665); details: N2a cells, luminescence, normalized: DMSO 0%, 10 µM staurosporine 100%; at 92.2 µM (top of the series);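 also: compound exposure lasted 16 h at 37 °C before readout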
In short: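 Concentration-response qHTS: compound-induced caspase-3/7 luminescence in N2a cells (16 h, 37 °C), relative to DMSO and 10 uM staurosporine controls; AC50 obtained using the standard Hill equation.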

[23] = Cellular Toxicity (caspase-3) NIH 3T3 (AID 666);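 also: caspase signal read after 16 h compound exposure; 0% = DMSO basal and 100% = 100 µM tamoxifen stimulation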
In short: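 Activity: caspase-3/7 induction, NIH 3T3 cells, 16 hr treatment at 37°C, luminescent Caspase-Glo detection; AC50 via Hill equation.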

CCCCOC(=O)c1ccccc1C(=O)OCCCC
inactive: Potency [1] > 92 µM | Potency [2] > 92 µM | Potency [3] > 92 µM | Potency [4] > 92 µM | Potency [5] > 92 µM | activity change, negative = cytotoxicity [6] -7.34% | activity change, negative = cytotoxicity [7] -3.85% | Potency [8] | Potency [9] | Potency [10] | activity change, negative = cytotoxicity [11] 1.09% [at 91.7 µM] | outcome [12] | outcome [13] | caspase-3 activation [14] -1.56% | outcome [15] | outcome [16] | outcome [17] | outcome [18] | outcome [19] | outcome [20] | outcome [21] | caspase-3 activation [22] -1.36% | outcome [23]

From PubChem BioAssay (NCATS)
